From the supplement of paper PMC11172423
A number with no mark means an inactive call.

These compounds were tested on Madurella mycetomatis MM55 (assay: growth relative to untreated control; higher = less inhibition, active = 20 or less). Settings: 25 µM.
How it was run: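 For each test, a hyphal fragment suspension of M. mycetomatis MM55 or F. senegalensis CBS197.79 was prepared in colourless RPMI 1640 with L-glutamine and MOPS at 68–72% transmission at 660 nm. Exposure to compound at 100 or 25 µM ran for 7 days at 37 °C in 96-well plates, followed by viability reading with MTS (2 h, 490 nm) or resazurin (600 nm). Growth corresponds to metabolic activity relative to the untreated growth control after correction of both with a blank of medium and dye.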
Compound `N#CCNC(=O)c1cnccc1C(F)(F)F` has a growth of 109%.
With `CCc1nn(C)c(C(=O)NCc2ccc(Oc3ccc(C)cc3)cc2)c1Cl` the growth was 66.4%.
`CC[C@H]1CN2CCc3cc(OC)c(OC)cc3[C@@H]2C[C@@H]1C[C@H]1NCCc2cc(OC)c(OC)cc21` was tested, and the growth was 84.8%.
With `O=C(NC(=O)c1c(F)cccc1F)Nc1ccc(Cl)c(Oc2ncc(C(F)(F)F)cc2Cl)c1` the growth was 46.7%.
In the case of `CCN(Cc1ccc(Cl)nc1)/C(=C/[N+](=O)[O-])NC`, the growth is reported as 86.9%.
In the case of `Cc1nc(N(C)C)nc(OC(=O)N(C)C)c1C`, the growth is reported as 109%.
`CC1(C)CNC(=NN=C(C=Cc2ccc(C(F)(F)F)cc2)C=Cc2ccc(C(F)(F)F)cc2)NC1` was tested, and the growth was 104%.
In the case of `CC(C)Nc1cc2c(cn1)nc(Nc1cc(Cl)cc(C(F)(F)F)c1)n2C1CCNC1` (centres undefined), the growth is reported as 7.15% (active).
Compound `CNC(=O)Oc1ccccc1OC(C)C` has a growth of 120%.
`CC(C)(C#N)NC(=O)c1cc(Cl)cc(Cl)c1NC(=O)c1cc(Cl)nn1-c1ncccc1Cl` was tested, and the growth was 104%.
Compound `FC(F)(F)c1cc(Cl)cc(Nc2nc3cnc(OC4CCC4)cc3n2[C@@H]2CCNC2)c1` has a growth of 79.6%.
`CN1C(=O)C(C(=O)Nc2ccc(Cl)c(Cl)c2)C(=O)N(C)C1=O` was tested, and the growth was 56%.
For `CC1(Nc2ncc3nc(Nc4cc(Cl)cc(C(F)(F)F)c4)n(C4CCNC4)c3n2)CC1` (centres undefined), the growth was 6.99% (active).
With `CCOc1ccc(C(C)(C)COCc2cccc(Oc3ccccc3)c2)cc1` the growth was 97%.
